Tg IFNy HTS: inhibitors of Toxoplasma gondii growth with IFN-gamma; Toxoplasma gondii growth in IFN-gamma-treated host cells; active compounds read low; AID 1259416; actives 3.8% (n = 69,000); activity change, negative = inhibition, % (concentration not given with the values); in the data active means activity change below about -70%, passing the limit was not always enough;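 further: host cells are HeLa cells infected with Toxoplasma gondii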
Starred values were filed as active, the others as inactive; i = inactive; ! = a repeat was not active. This excerpt belongs to a sample that is enriched for hits.

SMILES | Tg IFNy HTS
CC1CCN(S(=O)(=O)c2ccc3c(ccc(=O)n3CC(=O)Nc3ccc(F)c(Cl)c3)c2)CC1 | -66
c1ccc(-n2nnnc2CSc2nc3ccccc3[nH]2)cc1 | -1
Cn1cc(C(=O)N2CC[C@@H]3CNS(=O)(=O)[C@H]3CC2)c2ccccc21 | -28
Nc1nccc(/C=C/c2c(F)cccc2Cl)n1 | -74*
COc1ccc2c(c1)CC(NCC(=O)NC(C)C)CC2 (stereo not drawn) | 19
CCN1c2cc(C)ccc2-n2cccc2C12CCN(S(=O)(=O)c1cc(OC)ccc1OC)CC2 | -103*
O=C(NCc1ccccc1Cl)c1c(O)c2cccnc2n(-c2ccc(F)cc2)c1=O | 115
CN1c2ccccc2C(=O)N2CCc3c([nH]c4ccccc34)C21 (stereo not drawn) | -80*
CC(=O)N1CCC(Cn2ccnc2-c2cc3ccccc3s2)CC1 | -47
Cn1nnnc1SCCCNCc1c(F)cccc1Cl | -7
CN(C)C(=O)Nc1cccc(-c2ccc(N(C)C)cc2)c1 | 32
Oc1ccc(COCc2ccccc2)c2cccnc12 | -96*
CCN1C(=O)CCc2cc(NS(=O)(=O)c3ccc4c(c3)OCCO4)ccc21 | -54
Cc1ccc(NC(=O)Cn2ncc3c(N4CCN(c5ccccn5)CC4)ncnc32)cc1C | -55
CCOc1ccc(-c2cnc[nH]2)cc1OCC | -47
NC1CCC2(CCC(=O)N2Cc2ccncc2)CC1 (stereo not drawn) | -60
Fc1cccc(CSc2nc(Nc3ccc4c(c3)OCO4)c3ccccc3n2)c1 | -48
NC1CCCN(C(=O)c2cc(=O)[nH]c3cc(F)ccc23)CC1 (stereo not drawn) | 2
COc1ccc(F)c(-c2ncccc2NC(=O)C(C)C)c1 | 6
Cc1nn(CCNC(=O)C2CC(=O)N(Cc3ccccn3)C2)c(C)c1Cl (stereo not drawn) | -2
Nc1c(-c2nnc(-c3ccccc3)o2)sc2nc(-c3ccccc3)cc(-c3ccccc3)c12 | -87*
CC1CCN(S(=O)(=O)c2ccc3c(ccc(=O)n3CC(=O)NC3CC3)c2)CC1 | -5
CCN(C)Cc1ccc(-c2nc(-c3ccncc3)cc(=O)[nH]2)cc1 | 0
CSc1ccc(C2c3[nH]c4ccccc4c3CCN2C(=O)c2cccc(Cl)c2)cc1 (stereo not drawn) | -18
Cc1ccc(CNC(=O)c2ccc(-c3nc(CN4CCc5ccccc54)c(C)o3)cc2)cc1 | 72
SMILES | Tg IFNy HTS
CCC(=O)Nc1cccc(OCC(=O)N[C@H]2C[C@H]3CN(C)CCN3C2)c1 | 22
C#CC1(O)CCC2C3CCC4=Cc5oncc5CC4(C)C3CCC21C (stereo not drawn) | -86*
C[C@@H]1CN([C@@H](C)CO)C(=O)Cc2cc(N(C)C)ccc2O[C@H]1CN(C)Cc1ccc(-c2ccccc2)cc1 | 69
COc1ccc(C(=O)N(Cc2cccc(F)c2)C2(C(=O)NCc3ccccc3)CCN(C(C)=O)CC2)cc1 | -53
CN1CCCC(c2cccc(CC3(C(=O)Nc4ccc5c(ccn5C)c4)CCOCC3)c2)C1 (stereo not drawn) | 35
Cc1cc(=O)oc2c(CN(C)C)c(O)ccc12 | -2
COc1cccc(Cl)c1-c1cccc(-n2cnnc2)c1 | 0
Cc1cc(F)ccc1S(=O)(=O)NCCc1sc(-c2ccc(Cl)cc2)nc1C | 362
Cc1cnc(CNC(=O)C2=NOC3(CCN(C(C)C)C3)C2)cn1 (stereo not drawn) | -3
N#Cc1cccc(N2CCCC3(CN(C(=O)[C@H]4CCCO4)CCO3)C2)c1 (stereo partly drawn) | 104
Cc1nc2nc(CC(=O)Nc3nc4c(s3)CCCCCC4)[nH]n2c(=O)c1C | -39
C[C@H](O[C@H]1OCCN(Cc2n[nH]c(=O)[nH]2)[C@H]1c1ccc(F)cc1)c1cc(C(F)(F)F)cc(C(F)(F)F)c1 | -72*
CCc1ccc(S(=O)(=O)N2CCc3c(CNc4ncccn4)nn(C)c3C2)cc1 | -8
Cc1ccc2n1CCN(C(=O)COc1ncnc3ccccc13)C2C(C)C (stereo not drawn) | 81
CCN1C[C@@H]2CCN(C(=O)C3CCCO3)CC[C@H]2S1(=O)=O (stereo partly drawn) | 11
FC(F)(F)c1cc(-c2nnc(N3CCCC3)o2)cc(C(F)(F)F)c1 | 40
Cc1cccc(S(=O)(=O)N2CCc3nc(-c4cnn(C)c4)nc(NC4CC4)c3C2)c1 | -94*
O=C(Cn1ncc2c(N3CCOCC3)ncnc21)Nc1cccc(C(F)(F)F)c1 | -39
O=c1[nH]c(Cc2ccccc2)nc2c1C1(CCCCC1)Cc1ccccc1-2 | -3
O=C(/C=C/c1ccccc1)c1ccccc1 | 28
O=S(=O)(Cc1ccccc1)N1CC2CN(Cc3ccccc3Cl)CC2C1 (stereo not drawn) | 1
N=C1SC(c2ccccc2)C(=O)N1c1nc2ccccc2s1 (stereo not drawn) | -82*
CCN1CCC(n2nccc2NC(=O)c2cc(-c3ccccc3F)no2)CC1 | -7
Cc1ccc(-c2coc(-c3ccc(NC(=O)Nc4ccccc4)cc3)n2)cc1 | 16
OC1(C(F)(F)F)CC(c2cc3ccccc3o2)=NN1 (stereo not drawn) | -28
SMILES | Tg IFNy HTS
Cc1ccc(Cl)cc1NC(=S)NCCO | 41
CCn1c(SCc2nc(-c3cccc(C)c3)oc2C)nc2c(=O)[nH]cnc21 | 93
CCCCOC(=O)c1ccc(NC(=O)CSc2nnnn2C2CCCCC2)cc1 | 13
CC(C)NC(=O)[C@@H]1C[C@@H]2OCC[C@@H]2N(Cc2ccoc2)C1 | 3
Cc1csc(-c2ccc(N3CCN(C(=O)c4cccc5[nH]ccc45)CC3)nc2)n1 | 73
C=CCNC(=O)c1ccc(-c2cccc([N+](=O)[O-])c2)o1 | 67
CCOCC(=O)N1CCC2(CCN2Cc2csc(C)n2)C1 (stereo not drawn) | -2
Cc1oc(-c2ccccc2)nc1CNS(=O)(=O)c1ccc(C(C)C)cc1 | -62
O=c1[nH]c2ccccc2c(-c2ccccc2)c1-c1cc(-c2ccccc2)c2ccccc2n1 | 34
Cc1cccc(N2CC3(CCN(C(=O)NCc4ccccc4)C3)CC2=O)c1 (stereo not drawn) | 3
CCC(=O)NCc1ccccc1-c1ccc2c(c1)OCCO2 | 11
C=CCN1CCCC1C(=O)N1CCn2nc(C(=O)Nc3ccccc3)cc2C1 (stereo not drawn) | 1
CN(C)C(=O)CN1C[C@H]2CN(c3ccsc3)C(=O)[C@@H]2C1 | i
O=C(CC1=CCNCC1)N1CCC(c2n[nH]c(=O)n2-c2ccccc2)CC1 | -73*
FC(F)(F)c1cccc(NC(=S)Nc2cccc(C(F)(F)F)c2)c1 | 19
Cc1c(CN(C)Cc2cnc(-c3cccc4ccccc34)nc2)cnn1C | 35
Cc1cc(S(N)(=O)=O)ccc1OCC(=O)O | 64
CCCn1c(=O)cc(N2CCN(C(=O)CC)CC2)c2cc(C)ccc21 | -76*
CN(C)c1ccc(C(=O)c2ccccc2)cc1 | 13
C[C@]12CC[C@@H]3c4ccc(O)cc4C(=O)C[C@H]3[C@@H]1CC[C@@H]2O | -3
CCc1cc(C(C)Nc2nc(-c3cccnc3)nc3c2CNC3)on1 (stereo not drawn) | -88*
COc1ccc(-c2nc(C)c(CCNC(=O)c3ccc(Cl)cc3)s2)cc1 | 314
COc1ccc(-n2c(C)c([N+](=O)[O-])c3ccc(O)cc32)cc1 | -77*
O=C(OCc1ccccc1)N1CCOCCN(C(=O)OCc2ccccc2)CCOCC1 | -15

Source: PubChem
